# Several values for one entry are separate records, joined by “and”; a condition that tells them apart may be missing. Equal values may be shown once. Records with an inconclusive call do not appear. Activity calls are given as the source filed them. Rule for the calls: active = hit-call score of the fitted dose curve at least 0.9, where 1 is the maximum; inconclusive = response in the unintended direction; inactive = score below 0.9.
# Key:
# [1] = target: human Peripheral-type Benzodiazepine Receptor (PBR), TSPO (gene 706) (UniProt P30536); experiment: NVS_MP_hPBR: NovaScreen (NVS) Membrane Protein Assay for human Peripheral-type Benzodiazepine Receptor (PBR) (AID 2283331);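 note: hits reduce radioligand binding relative to DMSO baseline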
# Sequence of human Peripheral-type Benzodiazepine Receptor (PBR), TSPO (gene 706) (P30536 whole entry, looked up): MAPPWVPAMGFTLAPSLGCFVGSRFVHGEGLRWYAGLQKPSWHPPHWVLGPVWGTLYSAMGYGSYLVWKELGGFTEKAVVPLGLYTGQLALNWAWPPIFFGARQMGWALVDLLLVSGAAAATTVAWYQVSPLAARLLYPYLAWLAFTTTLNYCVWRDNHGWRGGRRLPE
# Summary of the method: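 Scintillation counts of filter-bound radioligand served as read-out after 1 h chemical dosing of human colonic membrane preparations. Activity was scored as signal loss against DMSO; initial duplicates at 25 uM, confirmatory concentration series afterward.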
# [2] = target: rat Thyrotropin Releasing Hormone Receptor (TRH), Trhr (gene 25570) (UniProt Q01717); experiment: NVS_GPCR_rTRH: NovaScreen (NVS) G Protein-Coupled Receptor Assay for rat Thyrotropin Releasing Hormone Receptor (TRH) (AID 2283329);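 note: hit means lower bound tracer signal versus DMSO baseline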
# Sequence of rat Thyrotropin Releasing Hormone Receptor (TRH), Trhr (gene 25570) (Q01717 whole entry, looked up): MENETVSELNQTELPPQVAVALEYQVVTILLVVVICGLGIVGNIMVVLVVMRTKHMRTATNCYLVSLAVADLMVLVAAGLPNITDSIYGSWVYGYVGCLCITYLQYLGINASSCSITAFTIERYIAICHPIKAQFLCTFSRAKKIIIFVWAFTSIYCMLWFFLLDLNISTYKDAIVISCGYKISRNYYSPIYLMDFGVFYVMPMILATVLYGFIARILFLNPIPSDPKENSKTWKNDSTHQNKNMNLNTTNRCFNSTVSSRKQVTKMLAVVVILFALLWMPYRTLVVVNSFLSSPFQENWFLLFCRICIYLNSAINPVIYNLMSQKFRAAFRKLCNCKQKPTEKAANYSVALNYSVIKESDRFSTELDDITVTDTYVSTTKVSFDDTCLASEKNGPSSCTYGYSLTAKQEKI
# Summary of the method: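 Test compounds are screened at 25 uM in duplicate against radioligand binding in rat forebrain membranes, with active pairs followed up over a concentration range. Detection uses filter-based radiodetection after a 4 h exposure.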
# [3] = target: Sodium channel protein type 1 subunit alpha (Rattus norvegicus) (UniProt P04774); experiment: NVS_IC_rNaCh_site2: NovaScreen (NVS) Ion Channel Assay for rat Sodium Channel, Site 2 (NaCh) (AID 2283322);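 note: hit means loss of radioligand binding signal relative to DMSO so AC50 marks displacement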
# Summary of the method: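 Membranes: rat forebrain. Format: competitive radioligand displacement, filter separation, scintillation readout, 1 h exposure. Primary screen in duplicate at 25 uM; actives retested in concentration series.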
# [4] = NVS_IC_rCaBTZCHL: NovaScreen (NVS) Ion Channel Assay for Calcium Channel, Type L, Benzothiazepine Site (CaBTZCHL) (AID 2283337)
# Summary of the method: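 Competitive displacement of a site-specific radioligand from rat cortex membranes, measured as signal loss against DMSO baseline by filter radiodetection after 1.5 h. Single-point 25 uM primary screen.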
# [5] = target: Small conductance calcium-activated potassium channel protein 1 (Rattus norvegicus) (UniProt P70606); experiment: NVS_IC_rKCaCh: NovaScreen (NVS) Ion Channel Assay for rat Potassium Channel, Ca2+ Act., VI (KCaCh) (AID 2283336)
# Sequence of Small conductance calcium-activated potassium channel protein 1 (Rattus norvegicus) (P70606 whole entry, looked up): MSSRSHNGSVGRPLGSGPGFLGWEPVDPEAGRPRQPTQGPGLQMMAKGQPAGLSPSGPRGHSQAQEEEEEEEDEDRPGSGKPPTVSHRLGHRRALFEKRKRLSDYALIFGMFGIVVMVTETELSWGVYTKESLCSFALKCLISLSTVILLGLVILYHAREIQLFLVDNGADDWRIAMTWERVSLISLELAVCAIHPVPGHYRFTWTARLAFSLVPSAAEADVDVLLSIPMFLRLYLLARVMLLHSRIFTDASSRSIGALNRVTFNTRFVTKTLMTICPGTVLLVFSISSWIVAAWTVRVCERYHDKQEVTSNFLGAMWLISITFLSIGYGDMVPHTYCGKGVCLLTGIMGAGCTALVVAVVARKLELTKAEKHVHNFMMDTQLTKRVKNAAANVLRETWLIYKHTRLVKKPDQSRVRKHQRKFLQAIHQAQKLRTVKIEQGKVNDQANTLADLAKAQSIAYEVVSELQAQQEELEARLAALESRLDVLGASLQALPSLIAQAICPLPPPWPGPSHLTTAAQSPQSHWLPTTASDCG
# Summary of the method: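 Radioligand binding to rat forebrain membranes, cell-free, read 1 hour after dosing by filter-based scintillation counting. Compounds first run in duplicate at 25 uM, actives then in concentration series; loss of signal vs DMSO indicates displacement.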
# [6] = target: rat Glutamate, AMPA Site (AMPA), Gria1 (gene 50592) (UniProt P19490); experiment: NVS_LGIC_rAMPA: NovaScreen (NVS) Ligand-Gated Ion Channel Assay for rat Glutamate, AMPA Site (AMPA) (AID 2283324)
# Sequence of rat Glutamate, AMPA Site (AMPA), Gria1 (gene 50592) (P19490 whole entry, looked up): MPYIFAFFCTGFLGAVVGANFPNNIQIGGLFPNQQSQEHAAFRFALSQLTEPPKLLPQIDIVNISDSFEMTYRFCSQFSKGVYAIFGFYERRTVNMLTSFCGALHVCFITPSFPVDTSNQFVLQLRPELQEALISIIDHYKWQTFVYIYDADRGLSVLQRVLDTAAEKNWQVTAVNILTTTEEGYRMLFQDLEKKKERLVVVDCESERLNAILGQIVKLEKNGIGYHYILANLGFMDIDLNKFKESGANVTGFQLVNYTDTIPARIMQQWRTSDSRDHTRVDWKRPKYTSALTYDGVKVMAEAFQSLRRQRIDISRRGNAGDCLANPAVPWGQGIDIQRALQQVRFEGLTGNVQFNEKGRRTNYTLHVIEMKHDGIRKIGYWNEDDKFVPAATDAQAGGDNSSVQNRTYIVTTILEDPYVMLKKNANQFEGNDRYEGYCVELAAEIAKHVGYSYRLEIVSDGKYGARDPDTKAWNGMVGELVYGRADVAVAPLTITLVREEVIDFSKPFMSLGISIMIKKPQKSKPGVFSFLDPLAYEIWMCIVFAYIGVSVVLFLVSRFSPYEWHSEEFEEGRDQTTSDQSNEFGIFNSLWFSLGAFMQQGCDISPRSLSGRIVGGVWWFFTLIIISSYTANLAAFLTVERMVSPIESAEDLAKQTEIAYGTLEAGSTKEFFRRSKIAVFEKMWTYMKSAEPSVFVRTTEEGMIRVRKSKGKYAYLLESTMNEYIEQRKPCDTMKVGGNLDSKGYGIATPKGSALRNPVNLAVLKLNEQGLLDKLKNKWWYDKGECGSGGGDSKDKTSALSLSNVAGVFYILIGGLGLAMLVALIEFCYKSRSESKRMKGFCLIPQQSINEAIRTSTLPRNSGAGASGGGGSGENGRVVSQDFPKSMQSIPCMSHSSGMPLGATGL
# Summary of the method: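 Rat forebrain membranes; radioligand binding read 1 h after dosing by filtration and scintillation counting. Duplicate single-point screen at 25 uM, then concentration-response to 50 uM for threshold hits (e.g. 30% inhibition); loss of signal vs DMSO.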
# [7] = target: bovine Gamma-Aminobutyric Acid Type A Receptor Agonist (GABAR Agonist), GABRA1 (gene 780973) (UniProt P08219); experiment: NVS_LGIC_bGABAR_Agonist: NovaScreen (NVS) Ligand-Gated Ion Channel Assay for bovine Gamma-Aminobutyric Acid Type A Receptor Agonist (GABAR Agonist) (AID 2283338)
# Sequence of bovine Gamma-Aminobutyric Acid Type A Receptor Agonist (GABAR Agonist), GABRA1 (gene 780973) (P08219 whole entry, looked up): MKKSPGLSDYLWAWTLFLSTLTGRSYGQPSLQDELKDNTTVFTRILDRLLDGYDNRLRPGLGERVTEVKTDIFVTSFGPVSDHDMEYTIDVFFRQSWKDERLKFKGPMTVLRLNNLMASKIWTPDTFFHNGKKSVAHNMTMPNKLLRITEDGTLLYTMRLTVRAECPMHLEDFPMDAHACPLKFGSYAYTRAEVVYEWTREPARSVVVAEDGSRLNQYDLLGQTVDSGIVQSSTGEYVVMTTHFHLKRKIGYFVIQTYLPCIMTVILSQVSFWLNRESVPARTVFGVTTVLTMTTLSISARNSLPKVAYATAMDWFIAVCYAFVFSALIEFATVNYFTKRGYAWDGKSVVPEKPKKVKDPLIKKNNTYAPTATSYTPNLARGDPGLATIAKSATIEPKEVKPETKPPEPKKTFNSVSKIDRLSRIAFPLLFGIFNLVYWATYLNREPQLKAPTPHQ
# Summary of the method: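 Radioligand binding to bovine cerebellar membranes in agonist format, read by filter-based scintillation counting after 1 h. Primary screen in duplicate at 25 uM, with actives followed in concentration series. Gain of signal versus DMSO.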
# [8] = target: human Serotonin, 5-Hydroxytryptamine Receptor 3 (5HT3), HTR3A (gene 3359) (UniProt P46098); experiment: NVS_LGIC_h5HT3: NovaScreen (NVS) Ligand-Gated Ion Channel Assay for human Serotonin, 5-Hydroxytryptamine Receptor 3 (5HT3) (AID 2283325)
# Summary of the method: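 Radioligand displacement binding to human 5-HT3 from HEK293 membranes, read by filter-based scintillation counting after 1 h. Screen at 25 uM in duplicate; chemicals passing threshold were retested in concentration-response up to 50 uM.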
# [9] = target: rat Gamma-Aminobutyric Acid Type A Receptor, Non-Selective (GABAR-NonSelective), Gabra1 (gene 29705) (UniProt P62813); experiment: NVS_LGIC_rGABAR_NonSelective: NovaScreen (NVS) Ligand-Gated Ion Channel Assay for rat Gamma-Aminobutyric Acid Type A Receptor, Non-Selective (GABAR-NonSelective) (AID 2283326)
# Sequence of rat Gamma-Aminobutyric Acid Type A Receptor, Non-Selective (GABAR-NonSelective), Gabra1 (gene 29705) (P62813 whole entry, looked up): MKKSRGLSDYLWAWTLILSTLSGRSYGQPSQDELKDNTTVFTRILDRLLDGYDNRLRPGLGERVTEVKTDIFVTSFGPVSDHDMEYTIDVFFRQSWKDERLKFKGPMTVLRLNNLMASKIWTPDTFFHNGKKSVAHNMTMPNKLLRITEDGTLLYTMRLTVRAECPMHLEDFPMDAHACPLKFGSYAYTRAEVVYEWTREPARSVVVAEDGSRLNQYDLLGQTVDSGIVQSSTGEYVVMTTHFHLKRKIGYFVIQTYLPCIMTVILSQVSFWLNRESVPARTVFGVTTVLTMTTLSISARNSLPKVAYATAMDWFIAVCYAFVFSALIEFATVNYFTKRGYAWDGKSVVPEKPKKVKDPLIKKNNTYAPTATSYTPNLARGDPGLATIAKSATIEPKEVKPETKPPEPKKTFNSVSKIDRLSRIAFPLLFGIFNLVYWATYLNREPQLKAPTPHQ
# Summary of the method: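 Radioligand displacement on rat whole-brain extract, 1 h, filter scintillation readout; signal loss fitted versus DMSO. Primary screen in duplicate at 25 uM; hits (e.g. ≥30% inhibition) retested in concentration-response up to 50 uM.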
# [10] = target: Voltage-gated inwardly rectifying potassium channel KCNH2 (Homo sapiens) (UniProt Q12809); experiment: NVS_IC_hKhERGCh: NovaScreen (NVS) Ion Channel Assay for human Potassium Channel ERG (KhERGCh) (AID 2283333)
# Sequence of Voltage-gated inwardly rectifying potassium channel KCNH2 (Homo sapiens) (Q12809 whole entry, looked up): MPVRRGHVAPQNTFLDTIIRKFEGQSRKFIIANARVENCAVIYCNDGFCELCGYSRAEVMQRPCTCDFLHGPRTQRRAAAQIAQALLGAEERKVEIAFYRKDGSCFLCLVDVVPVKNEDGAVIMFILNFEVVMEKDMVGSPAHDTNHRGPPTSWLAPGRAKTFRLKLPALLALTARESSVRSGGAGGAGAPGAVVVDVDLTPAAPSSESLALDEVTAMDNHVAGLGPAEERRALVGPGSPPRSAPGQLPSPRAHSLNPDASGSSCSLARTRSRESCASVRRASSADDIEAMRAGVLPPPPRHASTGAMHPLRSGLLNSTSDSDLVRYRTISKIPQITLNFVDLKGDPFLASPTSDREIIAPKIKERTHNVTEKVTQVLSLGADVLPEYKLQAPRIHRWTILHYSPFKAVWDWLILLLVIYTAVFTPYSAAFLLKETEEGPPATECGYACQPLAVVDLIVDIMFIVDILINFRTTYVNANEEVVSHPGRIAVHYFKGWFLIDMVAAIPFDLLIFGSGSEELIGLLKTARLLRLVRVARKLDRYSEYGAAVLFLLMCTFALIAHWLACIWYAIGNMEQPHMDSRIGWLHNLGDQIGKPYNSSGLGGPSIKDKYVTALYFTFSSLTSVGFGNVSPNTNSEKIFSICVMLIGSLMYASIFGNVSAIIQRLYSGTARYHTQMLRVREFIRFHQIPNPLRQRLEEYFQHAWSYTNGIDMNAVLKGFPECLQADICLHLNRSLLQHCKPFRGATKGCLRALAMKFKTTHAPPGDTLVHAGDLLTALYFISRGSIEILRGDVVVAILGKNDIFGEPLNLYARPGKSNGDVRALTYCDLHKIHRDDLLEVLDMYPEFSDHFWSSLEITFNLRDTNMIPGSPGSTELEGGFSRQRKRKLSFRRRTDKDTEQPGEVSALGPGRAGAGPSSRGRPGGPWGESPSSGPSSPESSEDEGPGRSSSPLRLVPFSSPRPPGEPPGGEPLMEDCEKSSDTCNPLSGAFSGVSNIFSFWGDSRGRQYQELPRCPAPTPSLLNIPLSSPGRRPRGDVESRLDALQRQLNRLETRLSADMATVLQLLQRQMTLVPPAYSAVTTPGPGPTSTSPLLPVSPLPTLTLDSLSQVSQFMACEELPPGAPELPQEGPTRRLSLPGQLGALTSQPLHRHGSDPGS
# Summary of the method: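 Cell-free radioligand competition binding on hERG protein extracted from CHO cells, read by filter-based scintillation counting 0.75 h after dosing. Primary screen at 25 uM in duplicate, actives followed in concentration series. Signal loss fitted versus DMSO.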
# [11] = target: rat Oxytocin Receptor (OXT), Oxtr (gene 25342) (UniProt P70536); experiment: NVS_GPCR_rOXT: NovaScreen (NVS) G Protein-Coupled Receptor Assay for rat Oxytocin Receptor (OXT) (AID 2283330)
# Sequence of rat Oxytocin Receptor (OXT), Oxtr (gene 25342) (P70536 whole entry, looked up): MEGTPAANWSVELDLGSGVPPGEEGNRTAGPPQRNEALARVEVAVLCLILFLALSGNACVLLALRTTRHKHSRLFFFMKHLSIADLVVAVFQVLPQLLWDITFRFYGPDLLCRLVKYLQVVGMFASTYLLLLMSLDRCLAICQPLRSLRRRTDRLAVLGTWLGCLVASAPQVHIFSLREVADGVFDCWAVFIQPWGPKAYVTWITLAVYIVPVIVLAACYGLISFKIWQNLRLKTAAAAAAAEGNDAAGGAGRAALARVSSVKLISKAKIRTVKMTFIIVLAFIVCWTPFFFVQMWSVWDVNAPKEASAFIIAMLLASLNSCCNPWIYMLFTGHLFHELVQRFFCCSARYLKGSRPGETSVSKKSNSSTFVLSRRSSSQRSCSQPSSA
# Summary of the method: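 Radioligand displacement on rat uterine membranes, 1 h incubation, filter-based scintillation counting. Chemicals were screened in duplicate at 25 uM, and those passing threshold were retested in concentration-response up to 50 uM. Loss of binding was fitted versus DMSO.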
# [12] = target: rat Glycine Receptor, Strychnine-sensitive (GlyRStrySens), Glra1 (gene 25674) (UniProt P07727); experiment: NVS_LGIC_rGlyRStrySens: NovaScreen (NVS) Ligand-Gated Ion Channel Assay for rat Glycine Receptor, Strychnine-sensitive (GlyRStrySens) (AID 2283341)
# Summary of the method: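 Radioligand displacement on rat spinal cord membranes, 1 hr, filter scintillation read-out. Single-concentration duplicate screen at 25 uM; chemicals meeting threshold (e.g., 30% inhibition) rerun in concentration-response up to 50 uM. Loss of binding fitted versus DMSO.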
# [13] = target: rat Glutamate, MK-801 Agonist Site (GluNMDA_MK801), Grin1 (gene 24408) (UniProt P35439); experiment: NVS_LGIC_rGluNMDA_MK801_Agonist: NovaScreen (NVS) Ligand-Gated Ion Channel Assay for rat Glutamate, MK-801 Agonist Site (GluNMDA_MK801) (AID 2283340)
# Summary of the method: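 Radioligand binding at MK-801 site in rat forebrain membranes, 1.5 h incubation, filter-based scintillation counting. Initially 25 uM in duplicate; actives then run in concentration-response up to 50 uM, fitted for gain of signal versus DMSO.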
# [14] = target: bovine Gamma-Aminobutyric Acid Type A Receptor BDZ, alpha 1 site (GABARa1), GABRA1 (gene 780973) (UniProt P08219); experiment: NVS_LGIC_bGABARa1: NovaScreen (NVS) Ligand-Gated Ion Channel Assay for bovine Gamma-Aminobutyric Acid Type A Receptor BDZ, alpha 1 site (GABARa1) (AID 2283321)
# Sequence of bovine Gamma-Aminobutyric Acid Type A Receptor BDZ, alpha 1 site (GABARa1), GABRA1 (gene 780973) (P08219 whole entry, looked up): as the sequence (P08219 whole entry, looked up) above
# Summary of the method: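 Radioligand competition binding on bovine cortical membranes, 0.75 h, filter-based scintillation counting. Primary single concentration 25 uM in duplicate; actives rerun in concentration-response to 50 uM max. Loss of signal fitted versus DMSO.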
# [15] = target: bovine Gamma-Aminobutyric Acid Type A Receptor BDZ, alpha 5 site (GABARa5), GABRA5 (gene 523515) (UniProt Q08E50); experiment: NVS_LGIC_bGABARa5: NovaScreen (NVS) Ligand-Gated Ion Channel Assay for bovine Gamma-Aminobutyric Acid Type A Receptor BDZ, alpha 5 site (GABARa5) (AID 2283323)
# Summary of the method: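 Radioligand competitive displacement binding on bovine hippocampal membranes, read 1 hr after dosing by filter-based scintillation counting. Primary screen at 25 uM in duplicate; actives (e.g. ≥30% inhibition) then run in concentration-response up to 50 uM.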
# [16] = target: rat Gamma-Aminobutyric Acid Type A Receptor BDZ, alpha 6 site (GABARa6), Gabra6 (gene 29708) (UniProt P30191); experiment: NVS_LGIC_rGABARa6: NovaScreen (NVS) Ligand-Gated Ion Channel Assay for rat Gamma-Aminobutyric Acid Type A Receptor BDZ, alpha 6 site (GABARa6) (AID 2283339)
# Summary of the method: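 Rat cerebellar membranes; radioligand binding, filtration and scintillation counting, read 1 h after dosing. Single-concentration duplicate screen at 25 uM, then concentration-response up to 50 uM for actives; loss of signal fitted versus DMSO baseline.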
# [17] = target: rat Glutamate, NMDA Agonist Site (GluNMDA), Grin1 (gene 24408) (UniProt P35439); experiment: NVS_LGIC_rGluNMDA_Agonist: NovaScreen (NVS) Ligand-Gated Ion Channel Assay for rat Glutamate, NMDA Agonist Site (GluNMDA) (AID 2283327)
# Summary of the method: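 Rat forebrain membranes, radioligand binding in the agonist-site protocol; 1 h after dosing; filter-based scintillation counting. Single-concentration duplicate screen at 25 uM, then concentration-response up to 50 uM for actives; gain-of-signal vs DMSO.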
compound,measurement,setting,value
Cc1ccccc1CO[C@@H]1C[C@@]2(C(C)C)CC[C@]1(C)O2,AC50,[1],8.27 µM (active)
Sc1ccccc1,outcome,[2],inactive
CC1=C2C[C@H]3[C@@H](CC=C4C[C@@H](O)CC[C@@]43C)[C@@H]2CC[C@]12O[C@@H]1C[C@H](C)CN[C@H]1[C@H]2C,AC50,[3],0.171 µM (active)
same,outcome,[4],inactive
COc1ccc(O)c(C(C)(C)C)c1,AC50,[3],38.2 µM (active)
same,outcome,[5],inactive
Clc1ccc(C(c2ccccc2Cl)C(Cl)(Cl)Cl)cc1 (stereo not drawn),outcome,[6],inactive
CCC(C)c1cc([N+](=O)[O-])cc([N+](=O)[O-])c1O (stereo not drawn),outcome,[7],inactive
CCCCCCCCCc1ccc(O)cc1,outcome,[8],inactive
same,outcome,[2],inactive
CC(C)(c1ccccc1)c1ccc(O)cc1,AC50,[3],31.4 µM (active)
same,outcome,[1],inactive
same,outcome,[5],inactive
CCCCCCOC(=O)c1ccccc1C(=O)OCCCCCC,outcome,[9],inactive
same,outcome,[10],inactive
Cc1cc(O)ccc1Cl,AC50,[1],2.64 µM (active)
O=C(NC(=O)c1cc(F)c(F)cc1Cl)Nc1cc(F)ccc1N1CCC(C(=O)O)CC1,outcome,[11],inactive
same,outcome,[5],inactive
same,outcome,[12],inactive
O=NN(c1ccccc1)c1ccccc1,outcome,[13],inactive
Oc1ccc(Cl)cc1Cl,outcome,[10],inactive
Cc1cc2c3c(c1)C(c1ccccc1)=N[C@@H](NC(=O)c1ccncc1)C(=O)N3CC2,AC50,[14],25 µM (active)
same,AC50,[15],1.43 µM (active)
same,outcome,[16],inactive
CCSC(=O)N(CC)C1CCCCC1,outcome,[17],inactive
same,outcome,[1],inactive
CC(c1ccc(O)cc1)(c1ccc(O)cc1)c1ccc(O)cc1,outcome,[14],inactive
same,outcome,[6],inactive
same,outcome,[17],inactive
Cc1cccc(C)c1N,outcome,[6],inactive
CCC(C)(c1ccc(O)cc1)c1ccc(O)cc1,AC50,[3],13.7 µM (active)
same,AC50,[17],16.4 µM (active)
same,AC50,[1],9.64 µM (active) and 2.96 µM (active) and 14.1 µM (active)

# From PubChem BioAssay (EPA / NIEHS)
